Test results: PubChem BioAssay AID1159580 (chemical genetic matrix, 2015)
Several values for one entry are separate records, joined by “and”; a condition that tells them apart may be missing. Equal entries are not always repeated. The campaign covered roughly 5,500 compounds. About 2,000 (36%) were called active. Inconclusive results (about 18%) are left out. Rule as the data show it: active = normalized growth mostly below about 0.91 (no sharp cut-off); inconclusive = no clear call, values can overlap the other calls; inactive = mostly above about 0.92. The list shows a part of the results.

Assay: chemical genetic growth profiling, strain panel (AID 1159580);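 also: tested at 20 µM; growth read once vehicle control cultures reached saturation at 30 °C; 1 = growth at the plate median or of vehicle wells; lower values mean less growth of the strain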
Details: growth OD

Measured: normalized growth

COCCc1ccc(OCC(O)CNC(C)C)cc1 (stereo unspecified)
inactive: S. cerevisiae deletion strains, locus YJR075W, strain HOC1, stronger effect = lower value 1.01 | S. cerevisiae deletion strains, locus YKL009W, strain mrt4, stronger effect = lower value 1 | S. cerevisiae deletion strains, locus YKL068W, stronger effect = lower value 1.01 | S. cerevisiae deletion strains, locus YKL085W, strain MDH1 (second series), stronger effect = lower value 0.998 | S. cerevisiae deletion strains, locus YKL085W, strain MDH1, stronger effect = lower value 0.998 | S. cerevisiae deletion strains, locus YKL160W, strain elf1, stronger effect = lower value 0.98 | S. cerevisiae deletion strains, locus YKL190W, strain CNB1, stronger effect = lower value 1.01 | S. cerevisiae deletion strains, locus YKR001C, strain vps1, stronger effect = lower value 0.999 | S. cerevisiae deletion strains, locus YKR026C, strain gcn3, stronger effect = lower value 1 | S. cerevisiae deletion strains, locus YKR091W, strain srl3, stronger effect = lower value 0.988 | S. cerevisiae deletion strains, locus YLL001W, strain dnm1, stronger effect = lower value 0.935 | S. cerevisiae deletion strains, locus YLL026W, stronger effect = lower value 0.99 | S. cerevisiae deletion strains, locus YLL041C, strain sdh2, stronger effect = lower value 1 | S. cerevisiae deletion strains, locus YLR027C, strain aat2, stronger effect = lower value 1.02 | S. cerevisiae deletion strains, locus YLR039C, strain RIC1, stronger effect = lower value 0.989 | S. cerevisiae deletion strains, locus YLR058C, strain SHM2, stronger effect = lower value 1.01 | S. cerevisiae deletion strains, locus YLR102C, strain apc9, stronger effect = lower value 1.01 | S. cerevisiae deletion strains, locus YLR113W, strain HOG1, stronger effect = lower value 1.03 | S. cerevisiae deletion strains, locus YLR221C, strain rsa3, stronger effect = lower value 0.955 | S. cerevisiae deletion strains, locus YLR258W, strain gsy2, stronger effect = lower value 1.01 | S. cerevisiae deletion strains, locus YLR262C, strain YPT6 (second series), stronger effect = lower value 1 | S. cerevisiae deletion strains, locus YLR262C, strain YPT6, stronger effect = lower value 1 | S. cerevisiae deletion strains, locus YLR268W, strain sec22, stronger effect = lower value 1.08 | S. cerevisiae deletion strains, locus YLR320W, strain mms22, stronger effect = lower value 0.977 | S. cerevisiae deletion strains, locus YLR330W, strain CHS5, stronger effect = lower value 1.01 | S. cerevisiae deletion strains, locus YLR342W, strain FKS1 (second series), stronger effect = lower value 1.01 | S. cerevisiae deletion strains, locus YLR342W, strain FKS1, stronger effect = lower value 0.993 | S. cerevisiae deletion strains, locus YLR357W, strain rsc2, stronger effect = lower value 0.973 | S. cerevisiae deletion strains, locus YLR370C, strain arc18, stronger effect = lower value 0.99 | S. cerevisiae deletion strains, locus YLR371W, strain rom2, stronger effect = lower value 1.01 | S. cerevisiae deletion strains, locus YLR384C, strain iki3, stronger effect = lower value 0.991 | S. cerevisiae deletion strains, locus YLR418C, strain cdc73, stronger effect = lower value 0.986 | S. cerevisiae deletion strains, locus YML016C, strain PPZ1, stronger effect = lower value 1.01 | S. cerevisiae deletion strains, locus YML032C, strain rad52, stronger effect = lower value 1.03 | S. cerevisiae deletion strains, locus YML120C, strain ndi1, stronger effect = lower value 0.942 | S. cerevisiae deletion strains, locus YML124C, strain tub3, stronger effect = lower value 1.01 | S. cerevisiae deletion strains, locus YMR058W, strain fet3, stronger effect = lower value 0.989 | S. cerevisiae deletion strains, locus YMR078C, strain ctf18, stronger effect = lower value 1.01 | S. cerevisiae deletion strains, locus YMR125W, strain sto1, stronger effect = lower value 0.97 | S. cerevisiae deletion strains, locus YMR129W, stronger effect = lower value 0.996 | S. cerevisiae deletion strains, locus YMR205C, strain PFK2, stronger effect = lower value 0.962 | S. cerevisiae deletion strains, locus YMR223W, strain ubp8, stronger effect = lower value 0.995 | S. cerevisiae deletion strains, locus YMR231W, strain pep5, stronger effect = lower value 0.997 | S. cerevisiae deletion strains, locus YMR263W, strain SAP30, stronger effect = lower value 1.02 | S. cerevisiae deletion strains, locus YMR307W, strain GAS1, stronger effect = lower value 1.02 | S. cerevisiae deletion strains, locus YNL067W, strain RPL9B, stronger effect = lower value 1.02 | S. cerevisiae deletion strains, locus YNL071W, strain lat1, stronger effect = lower value 0.989 | S. cerevisiae deletion strains, locus YNL128W, strain TEP1, stronger effect = lower value 1.01 | S. cerevisiae deletion strains, locus YNL153C, strain GIM3, stronger effect = lower value 1.02 | S. cerevisiae deletion strains, locus YNL175C, strain NOP13, stronger effect = lower value 1.01 | S. cerevisiae deletion strains, locus YNL183C, strain NPR1, stronger effect = lower value 1 | S. cerevisiae deletion strains, locus YNL197C, strain WHI3, stronger effect = lower value 0.984 | S. cerevisiae deletion strains, locus YNL209W, strain ssb2, stronger effect = lower value 0.987 | S. cerevisiae deletion strains, locus YNL224C, strain SQS1, stronger effect = lower value 0.988 | S. cerevisiae deletion strains, locus YNL233W, strain BNI4, stronger effect = lower value 1.01 | S. cerevisiae deletion strains, locus YNL248C, strain rpa49, stronger effect = lower value 0.992 | S. cerevisiae deletion strains, locus YNL250W, strain rad50, stronger effect = lower value 1.01 | S. cerevisiae deletion strains, locus YNL271C, strain bni1, stronger effect = lower value 1.01 | S. cerevisiae deletion strains, locus YNL298W, strain CLA4, stronger effect = lower value 1.02 | S. cerevisiae deletion strains, locus YNL307C, strain MCK1, stronger effect = lower value 1.02 | S. cerevisiae deletion strains, locus YNL322C, strain KRE1 (second series), stronger effect = lower value 0.98 | S. cerevisiae deletion strains, locus YNL322C, strain KRE1, stronger effect = lower value 1 and 0.99 | S. cerevisiae deletion strains, locus YNR049C, strain mso1, stronger effect = lower value 0.978 | S. cerevisiae deletion strains, locus YNR052C, strain pop2, stronger effect = lower value 1.01 | S. cerevisiae deletion strains, locus YOL006C, strain TOP1, stronger effect = lower value 1.07 | S. cerevisiae deletion strains, locus YOL012C, strain htz1 0.79 | S. cerevisiae deletion strains, locus YOL147C, strain pex11, stronger effect = lower value 1.01 | S. cerevisiae deletion strains, locus YOR001W, strain rrp6, stronger effect = lower value 1.03 | S. cerevisiae deletion strains, locus YOR061W, strain CKA2, stronger effect = lower value 1.01 | S. cerevisiae deletion strains, locus YOR069W, strain VPS5, stronger effect = lower value 1.01 | S. cerevisiae deletion strains, locus YOR070C, strain gyp1, stronger effect = lower value 0.995 | S. cerevisiae deletion strains, locus YOR080W, strain dia2, stronger effect = lower value 0.985 | S. cerevisiae deletion strains, locus YOR083W, strain WHI5 (second series), stronger effect = lower value 0.999 | S. cerevisiae deletion strains, locus YOR083W, strain WHI5, stronger effect = lower value 0.981 | S. cerevisiae deletion strains, locus YOR106W, strain vam3, stronger effect = lower value 0.957 | S. cerevisiae deletion strains, locus YOR136W, strain idh2, stronger effect = lower value 1.01 | S. cerevisiae deletion strains, locus YOR144C, strain elg1, stronger effect = lower value 1.01 | S. cerevisiae deletion strains, locus YOR184W, strain ser1, stronger effect = lower value 1.02 | S. cerevisiae deletion strains, locus YOR231W, strain MKK1, stronger effect = lower value 1.03 | S. cerevisiae deletion strains, locus YOR265W, strain rbl2, stronger effect = lower value 0.995 | S. cerevisiae deletion strains, locus YOR270C, strain vph1, stronger effect = lower value 0.975 | S. cerevisiae deletion strains, locus YOR290C, strain snf2, stronger effect = lower value 0.91 | S. cerevisiae deletion strains, locus YOR316C, strain cot1, stronger effect = lower value 1.01 | S. cerevisiae deletion strains, locus YPL051W, strain arl3, stronger effect = lower value 1 | S. cerevisiae deletion strains, locus YPL055C, strain LGE1, stronger effect = lower value 0.989 and 1.01 | S. cerevisiae deletion strains, locus YPL078C, strain atp4, stronger effect = lower value 0.978 | S. cerevisiae deletion strains, locus YPL106C, strain sse1, stronger effect = lower value 0.971 | S. cerevisiae deletion strains, locus YPL240C, strain hsp82, stronger effect = lower value 0.992 | S. cerevisiae deletion strains, locus YPL241C, strain CIN2, stronger effect = lower value 1 and 0.974 | S. cerevisiae deletion strains, locus YPL256C, strain CLN2, stronger effect = lower value 1.1 | S. cerevisiae deletion strains, locus YPR119W, strain clb2, stronger effect = lower value 1.02 | S. cerevisiae deletion strains, locus YPR141C, strain kar3, stronger effect = lower value 1.02 | S. cerevisiae deletion strains, locus YPR163C, strain tif3, stronger effect = lower value 1.02 | S. cerevisiae deletion strains, locus YPR167C, strain met16, stronger effect = lower value 1.01 | S. cerevisiae deletion strains, strain wtn01, stronger effect = lower value 1.05 | S. cerevisiae strains, strain wild type, stronger effect = lower value 1.01
